Results as given in PubChem BioAssay (NCI).
This is part of a sample that, as a whole, favours compounds with a hit. Of some 79,000 tested, about 15% had one in any assay. Active and inactive are the calls of the source. Cut-off read from the data, not from the text of the source: active = growth inhibition above about 70%; inactive = the rest.

How the values were obtained:
[1] = NCI Yeast Anticancer Drug Screen. Data for the rad50 strain (AID 155);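 note: 0% = growth of vehicle-only cultures of the same strain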; details: S. cerevisiae rad50 strain growth inhibition; at 50.0 µM; hits give high values
In short: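 Growth of the mutant yeast was measured after compound exposure and referenced to vehicle-treated cultures.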

[2] = NCI Yeast Anticancer Drug Screen. Data for the mec2-1 strain (AID 157); details: S. cerevisiae mec2-1 strain, at 50.0 µM, hits give high values
In short: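 Test agents were screened against the mec2-1 yeast strain, with defined DNA repair or cell cycle alteration. Growth was scored as inhibition against vehicle-only controls.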

[3] = NCI Yeast Anticancer Drug Screen. Data for the sgs1 mgt1 strain (AID 161);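 note: 0% = growth of cultures given vehicle only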; details: S. cerevisiae sgs1 mgt1 strain, at 50.0 µM, hits give high values
In short: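 Mutant yeast exposed to compound; growth scored against vehicle-only wells.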

[4] = NCI Yeast Anticancer Drug Screen. Data for the cln2 rad14 strain (AID 165);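 note: 0% = growth equal to vehicle treated cultures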; details: S. cerevisiae cln2 rad14 strain, at 50.0 µM, hits give high values
In short: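 Growth of compound-exposed yeast (cln2 rad14 genotype) measured and expressed as inhibition relative to vehicle.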

[5] = NCI Yeast Anticancer Drug Screen. Data for the bub3 strain (AID 167); details: S. cerevisiae bub3 mutant strain, at 50.0 µM, hits give high values
In short: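 Whole-cell yeast assay. The mutant strain was incubated with compounds, and growth inhibition was determined by comparison with vehicle-treated cells.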

[6] = NCI Yeast Anticancer Drug Screen. Data for the mlh1 rad18 strain (AID 175); details: S. cerevisiae mlh1 rad18 strain growth inhibition; at 50.0 µM; hits give high values
In short: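 In this whole-cell yeast screen, a strain with altered DNA damage repair is challenged with compound, and its growth is measured against matched vehicle-treated controls.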

Measured: growth inhibition

c1ccc2c(c1)NC1(CCCCC1)S2
inactive: [1] 5.35% | [2] -13.1% | [3] 39.5% | [4] 11.6% | [5] 5% | [6] 11.9%

COc1cc(/C=C(\OC(C)=O)c2ccc3c(c2)OCO3)cc(OC)c1OC
inactive: [1] -5% | [2] -0.95% | [3] 33.2% | [4] 13.6% | [5] 44% | [6] -19.1%

CCO/C=C(\C(=O)OC)S(=O)(=O)c1ccc(C)cc1
inactive: [1] -18.5% | [2] 3.1% | [3] 2.35% | [4] 1.7% | [5] -9.1% | [6] -19.5%

COc1ccc(N2C(=O)C3CC(c4ccc(Br)cc4)c4c([nH]c5ccccc45)C3C2=O)cc1 (configuration not stated)
inactive: [1] 1.7% | [2] -14.4% | [3] 5.55% | [4] -51.8% | [5] 2.9% | [6] -4.95%

c1ccc(C2=NC3CCCCC3S2)cc1 (configuration not stated)
inactive: [1] 2.95% | [2] -10.6% | [3] 3.7% | [4] -32.3% | [5] -5.55% | [6] -2.75%

CC(=O)O[C@H]1CSC[C@@H](OC(C)=O)C1[N+](=O)[O-] (some centres not stated)
inactive: [1] 37.5% | [2] 25.4% | [3] 17.7% | [4] 43.2% | [5] 18.8% | [6] 47.1%

Clc1cc(OCC23CC4CC(CC(C4)C2)C3)nc(OCC23CC4CC(CC(C4)C2)C3)n1
inactive: [1] -35.1% | [2] 4.6% | [3] -18.7% | [4] -4.8% | [5] 9% | [6] -13.4%

COC(=O)/C=C\n1c(C)cc(=O)[nH]c1=O
inactive: [1] 2.9% | [2] 0.35% | [3] -5.5% | [4] -4.75% | [5] -2.8% | [6] -45.5%

O=C1C=C(Nc2ccccc2C(=O)CC(=O)C(=O)Nc2ccc(Cl)cc2)c2ccccc2C1=O
inactive: [1] 5.05% | [2] 0.95% | [3] 6.9% | [4] -3.05% | [5] 42.5% | [6] 9.8%

O=C(C[n+]1ccccc1)c1ccc([N+](=O)[O-])cc1
inactive: [1] -3.35% | [2] -2.2% | [3] -4.45% | [4] -30.1% | [5] -6.7% | [6] 38.7%

C[Si](C)(C)/C(=N/Nc1ccc([N+](=O)[O-])cc1[N+](=O)[O-])c1ccccc1
inactive: [1] -13.2% | [2] 9.9% | [3] -12.9% | [4] -13.6% | [5] -7.9% | [6] -7.15%

CC(C)N(C(=O)c1cccc2ccccc12)C(C)C
inactive: [1] 16.4% | [2] 6.95% | [3] 8.35% | [4] 4.55% | [5] 8% | [6] 32.2%

Nc1ccn(C2OC(COP(=O)(O)O)C(O)C2O)c(=O)n1 (configuration not stated) (tested in a mixture with another compound)
inactive: [1] -3.8% | [2] -4.25% | [3] -0.75% | [4] -44.4% | [5] 1.15% | [6] 14.1%

C/C(=N/O)c1cccc([N+](=O)[O-])c1
inactive: [1] -10.7% | [2] 15.5% | [3] -4.95% | [4] -14.3% | [5] -3.6% | [6] -7.15%

O=C([O-])C[n+]1ccccc1/C=C/c1ccccc1
inactive: [1] -19.2% | [2] 1.8% | [3] -23.1% | [4] -15.2% | [5] -7.75% | [6] -23.9%

O=C(OCc1ccccc1)c1ccccc1-c1c2ccc(=O)cc-2oc2cc(OCc3ccccc3)ccc12
inactive: [1] 33.4% | [2] 18% | [3] 40.9% | [4] 23.6% | [5] 21.3% | [6] 26.1%

O=C(O)Cn1c(=O)n(CC(=O)O)c2ccccc21
inactive: [1] 6.85% | [2] -4.95% | [3] -4.2% | [4] -10% | [5] 3.25% | [6] -7.65%

CCCC(=O)Nc1cc(/C=C/C(=O)N2C[C@H]3C[C@@]34C2=CC(=O)c2[nH]cc(C)c24)n(C)c1
inactive: [5] 58%
active: [1] 80.2% | [2] 89.3% | [3] 83.7% | [4] 81.2% | [6] 84.2%

O=c1[nH]cc(Cl)cc1Cl
inactive: [1] 0.05% | [2] 3.85% | [3] -4% | [4] -8.35% | [5] 2.3% | [6] -1.45%

COc1ccc(C2=Nn3c(nc4sc(C)c(C)c4c3=O)SC2)cc1
inactive: [1] 2.45% | [2] -8.15% | [3] -3.7% | [4] 19.1% | [5] 2.95% | [6] -14.3%

C/C(=N\NC(=S)Nc1ccc(C(=O)O)cc1)c1nccc2ccccc12
inactive: [1] 3.2% | [2] 1.1% | [3] 4.2% | [4] 28.9% | [5] 9.75% | [6] 7.25%

CC1COC(c2cc3c(cc2Cl)OCO3)O1 (configuration not stated)
inactive: [1] -12.4% | [2] -2.4% | [3] -20.3% | [4] -10.9% | [5] -26.6% | [6] -0.4%

BrC1=NOC2c3cccc4cccc(c34)C12 (configuration not stated)
inactive: [1] 2.4% | [2] 8.95% | [3] 19.6% | [4] 42% | [5] 34% | [6] 22.8%

O=C(Nc1nc2ncn(CCNCc3ccccc3)c2c(=O)[nH]1)c1ccccc1
inactive: [1] -7.75% | [2] -22.8% | [3] 6.25% | [4] 10.6% | [5] 15.4% | [6] 24.6%

Cc1ccc(S(=O)(=O)CN2C(=O)C(c3ccccc3)(c3ccccc3)C23OC(c2ccc(Cl)cc2)=CC3=O)cc1 (configuration not stated)
inactive: [1] -2.35% | [2] -7.7% | [3] -5.7% | [4] -20.1% | [5] -35.7% | [6] -21.9%

CC(C)=C1CCC(CN(C)C)C1=O (configuration not stated)
inactive: [1] 30.4% | [2] 4.7% | [3] 35% | [4] 5.35% | [5] -18.9% | [6] 7.55%

Cc1cn(CC(O)c2cc3ccccc3[nH]2)c(=O)[nH]c1=O (configuration not stated)
inactive: [1] 9.7% | [2] 13.6% | [3] -0.1% | [4] 12.1% | [5] 9.65% | [6] 7.15%

COc1cc(CC/C(C)=N/O)ccc1OCc1ccccc1
inactive: [1] -13.1% | [2] -21.2% | [3] 0.7% | [4] -39.6% | [5] 9.65% | [6] -22.8%

Cn1c2cc(Cl)c(Cl)cc2nc2cc3c(cc21)c(Cl)c(=O)c1cc2cc(Cl)c(Cl)cc2cc13
inactive: [1] 31.8% | [2] 8.65% | [3] 11.3% | [4] 25.9% | [5] -2.85% | [6] 20.3%

CCC(CC)C(=O)OC1CCCCC1C(C)C (configuration not stated)
inactive: [1] 6.8% | [2] -3.5% | [3] -0.2% | [4] -13.6% | [5] 3.05% | [6] 0.35%

O=S(=O)(Nc1ccc(C(F)(F)F)cc1)c1ccc(F)cc1
inactive: [1] -5.7% | [2] 7.35% | [3] 26% | [4] 15.9% | [5] -0.95% | [6] 28.1%

COc1ccc(O)c(C(=O)O)c1
inactive: [1] -20.2% | [2] -12.3% | [3] -7.55% | [4] 12.6% | [5] -3.35% | [6] 2.15%

COC(=O)C1=NC(=S)N=C(C(=O)OC)C1(C)C(=O)c1ccccc1
inactive: [1] 4.3% | [2] -6.95% | [3] -12.4% | [4] 0.8% | [5] 3.75% | [6] 18.4%

Cc1cc(-n2nnc3ccccc3c2=O)on1
inactive: [1] -21.2% | [2] -30.7% | [3] -17.1% | [4] -9.5% | [5] -26% | [6] 2.5%

CCNC(=O)OCCN(CCOC(=O)NCC)CCc1cccc(OC)c1OC
inactive: [1] 6.1% | [2] 6.65% | [3] -7.3% | [4] 1.95% | [5] -3.5% | [6] 20.6%

CC(C)(C)c1cc(/C=N/NC(=S)Nc2ccccc2)cc(C(C)(C)C)c1O
inactive: [1] 25.9% | [2] 8.35% | [3] 41% | [4] -26.3% | [5] -7.15% | [6] 41.5%

CC(=O)Nc1cc2c(cc1C=O)OCO2
inactive: [1] 19.6% | [2] 9.7% | [3] -0.6% | [4] -32.3% | [5] -2.5% | [6] 11.3%
